Here are results for 56 compounds from PubChem BioAssay AID485297 (National Center for Advancing Translational Sciences (NCATS), 2010).

Structures are written as SMILES. The whole screen tested about 320,000 compounds, of which about 9,100 (2.8%) were called active. Not shown: some 3% with an inconclusive outcome. Many of the other results were omitted from the sample, so actives are more common in it than they were. Unmarked numbers belong to inactive results. The call rests on the fitted dose curve; in most records, active means well fitted activation curve with a large enough effect; inconclusive means small, poorly fitted or top-dose-only effect; inactive means no such curve, though single readings can be large or run the other way.
Potency means the concentration at half of the fitted maximal effect.

This assay is described as follows: qHTS Assay for Rab9 Promoter Activators. Further: nearly all actives have a fitted effect of over 60% in size. On activation, negative = inhibition: % of control where 0% means no effect. To be noted: Huh7 Rab9 promoter-luciferase reporter, luminescence, 24 h; series mostly up to 9.22 µM; activation, negative = inhibition: at the top concentration. The procedure, abridged:
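Promoter activation is measured as luciferase luminescence in Huh7 cells stably transfected with a Rab9 promoter–luciferase construct, following 24 h compound exposure at 37 °C and 10 min reagent incubation at ambient temperature.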
For orientation: qHTS replaces the single test concentration by a dilution series.
For `COc1cccc(/C=C/c2ccc3ccccc3n2)c1OC(C)=O`, the Potency is 0.447 µM (active). For `Cc1ccc(NC(=O)C(c2ccccc2)N2CCN(C(=O)c3ccco3)CC2)cc1` (stereo unspecified), the “activation, negative = inhibition” value is -8.49%.

Consider `Cn1cc([N+](=O)[O-])c(C(=O)Nc2cnn(Cc3ccc(F)cc3)c2)n1`, for which the “activation, negative = inhibition” value is -0.795%. On the same count and under the same terms, the value for `COc1ccc(NC(=O)CSc2nc3ccccc3c(=O)n2C)cc1` was -9.43%; that for `COc1ccc(OC)c(/C=C/C(=O)c2ccc3c(c2)OCO3)c1` was -4.56%; that for `CCN(CC)CCn1c2c(c(SCC(=O)Nc3nc4ccccc4s3)nc1=O)CCCC2` was 0.858%. With `Cn1c(NC(=O)c2ccc3c(c2)OCO3)cc(=O)n(C)c1=O`, the “activation, negative = inhibition” value was -1.63%. Same read-out and setting: the value for `CC(Oc1ccc(Br)cc1)C(=O)NC1CCCCCC1` (stereo unspecified) was 12%; that for `Cc1ccccc1Nc1nc(N)nc(COC(=O)CCC(=O)c2ccc(F)cc2)n1` was 1.65%. Take `CS(=O)(=O)N1CCN(C(=O)Cc2ccccc2)CC1`: the “activation, negative = inhibition” value is 2.51%. On to `N/C(=N\OC(=O)c1ccc2c(c1)OCO2)c1ccc(Br)cc1`, for which the Potency was 3.98 µM (active). `CC1CCCCC12NC(=O)N(CC(=O)Nc1ccc(S(=O)(=O)Nc3ncccn3)cc1)C2=O` (stereo unspecified): the “activation, negative = inhibition” value is -4.51%. Consider `Nc1c(C(=O)Nc2ccc3c(c2)OCCO3)nnn1Cc1ccccc1`, for which the Potency was 1.26 µM (active). On to `O=C(Nc1ccccc1)c1ccc2c(c1)OCCCO2`, for which the Potency was 0.562 µM (active). On to `COc1ccccc1C(=O)Nc1ccc(C)c(S(=O)(=O)N2CCCCC2)c1`, for which the “activation, negative = inhibition” value was -2.68%.

On to `COc1ccc(-n2c(-c3ccc(OC)c(OC)c3)n[nH]c2=S)cc1`, for which the “activation, negative = inhibition” value was 0.467%. For the compound `CC(C)(C)OC(=O)Nc1ccc([C@@H](NC(=O)OC(C)(C)C)C(=O)OC(C)(C)C)cc1`, the “activation, negative = inhibition” value is 0.239%. For `COC(=O)C1=CO[C@@H](O[C@@H]2O[C@H](CO)[C@@H](O)[C@H](O)[C@H]2O)C2C1C[C@H](O)[C@@H]2C` (stereo partly specified), the “activation, negative = inhibition” value was -1.85%. On the same count and under the same terms, under `Nc1c(C(=O)OCC(=O)Nc2ccc(OC(F)F)cc2)[nH]c(=O)[nH]c1=O` stands 0.105%. With `O=C(CCC(=O)c1ccccc1)NCc1cccc(C(F)(F)F)c1`, the “activation, negative = inhibition” value is 3.01%.

In the case of `Cc1cccc(-c2oc3ccc(-c4ccc5c(c4)OCO5)cc3c2C#Cc2cncn2C)c1`, the “activation, negative = inhibition” value is -5.09%. Consider `O=C(Nc1cccc(Cl)c1)OCc1ccccn1`, for which the Potency was 3.98 µM (active). `CC1CN(C(=S)SCC(=O)c2ccccc2)CC(C)O1` (stereo unspecified): the “activation, negative = inhibition” value is 17.3%. Same read-out and setting: under `S=C(Nc1cccnc1)Nc1ccccn1` stands -1.03% [at 1.84 µM]; under `COc1cccc(-c2nnc(N(C)C(=O)c3ccno3)s2)c1`, 21.5%; under `COc1ccccc1N1CC(C(=O)NCCN2C(=O)S/C(=C\c3cccnc3)C2=O)CC1=O` (stereo unspecified), -3.77%.

With `CCN(CC(=O)Nc1ccc(C)c(S(=O)(=O)N(C)C)c1)Cc1ccccc1`, the “activation, negative = inhibition” value is 2.23%. On to `CCOc1ccc(-c2nnc(-c3ccco3)o2)cc1`, for which the Potency was 0.355 µM (active). For `c1ccc(-n2nc3ccccc3n2)cc1`, the “activation, negative = inhibition” value is -3.95%.

As for `O=C(O)/C(=C/c1cccnc1)NC(=O)c1ccccc1`, the “activation, negative = inhibition” value was 2.06%. Regarding `CCN(c1ccccc1)S(=O)(=O)c1cc(C(=O)NCc2ccccn2)ccc1C`, the “activation, negative = inhibition” value is -6.3%. In the case of `CSc1ccc(Cl)c(C(=O)OCC(=O)N2CCNC2=O)c1`, the “activation, negative = inhibition” value is -0.409%. Consider `Cc1ccc(NS(=O)(=O)c2ccc3c(c2)CC(=O)N3)cc1Cl`, for which the “activation, negative = inhibition” value is -0.719%. For `COc1ccc(S(=O)(=O)N2CCN(C(C)C(=O)Nc3ccc(C(C)C)cc3)CC2)cc1` (stereo unspecified), the “activation, negative = inhibition” value was 1.47%. `O=C(O)c1cccc(N2C(=O)Nc3ccccc3N2O)c1`: the “activation, negative = inhibition” value is -0.52%. Turning to `C=CCn1c(SCC(=O)NC(=O)Cc2ccccc2)nc2ccccc2c1=O`, the “activation, negative = inhibition” value was -2.86%. With `Cc1ccc(S(=O)(=O)N2CCC(C(=O)NCC3CCCO3)CC2)cc1` (stereo unspecified), the “activation, negative = inhibition” value was -3.61%. As for `Clc1ccc(Nc2nc(-c3cccs3)cs2)nc1`, the Potency is 3.16 µM (active). For the compound `CCC(=O)Nc1ccc(C(=O)NNC(=O)c2ccc(Cl)cc2)cc1`, the “activation, negative = inhibition” value was -2.77%. As for `COc1ccc(OC)c(/C=C/C(=O)OCC(=O)Nc2ccc3c(c2)OCCO3)c1`, the “activation, negative = inhibition” value was 8.75%. Still for that read-out and setting: the value for `O=c1oc2ccccc2cc1-c1csc(Nc2ccc(O)cc2)n1` was 24.9%.

On to `COc1ccc(/C(O)=C2/C(=O)C(=O)N(c3nc(C)c(C)s3)C2c2ccco2)cc1` (stereo unspecified), for which the “activation, negative = inhibition” value is 0.749%. For `c1ccc(Nc2nc(-c3ccncc3)cs2)nc1`, the Potency was 1.58 µM (active). For `COc1cccc(CC(=O)Nc2ccc(-c3csc(C)n3)cc2)c1`, the “activation, negative = inhibition” value is 4.45%. Still for that read-out and setting: the value for `COc1ccc2c(c1OC)C(=O)OC2Nc1nc(-c2ccccc2)cs1` (stereo unspecified) was -18.4%.

As for `CSCCC(NC(=O)c1ccco1)C(=O)NCCc1ccc(F)cc1` (stereo unspecified), the “activation, negative = inhibition” value was 8.75%. As to `Cn1c(SCC(=O)Nc2nccs2)nnc1-c1cccnc1`, the “activation, negative = inhibition” value was -2.59%. Turning to `CCOC(=O)c1sc(NC(=O)c2sc(C)nc2C)nc1C`, the “activation, negative = inhibition” value was -29.6%. `CC(C)c1ccc(NC(=O)COC(=O)c2ccc(CN3CCCC3=O)cc2)cc1`: the “activation, negative = inhibition” value was -6.29%.

Regarding `Cc1ccc(NC(=O)CN(C)C(=O)COC(=O)c2nccnc2N)cc1`, the “activation, negative = inhibition” value is -6.5%. On to `CCCCN(Cc1ccccc1)C(=O)C1CCN(Cc2sccc2C)CC1`, for which the “activation, negative = inhibition” value is -0.806%. Consider `O=C(COC(=O)CNC(=O)C1CCCCC1)NCc1ccccc1`, for which the “activation, negative = inhibition” value was 0.266%. `CCC(=O)Nc1ccc2nn(-c3ccc(F)cc3)nc2c1`: the Potency was 0.631 µM (active). `O=C(NCCc1ccccc1)c1ccc2c(c1)N(Cc1ccccc1)CCS2`: the “activation, negative = inhibition” value was -2.68%. On the same count and under the same terms, under `O=C(/C=C(O)/C=C/c1ccc(O)cc1)/C=C/c1ccc(O)cc1` stands -2.14%. In the case of `Cc1ccc(NC(=O)Cn2nnc(C(=O)NCc3ccco3)c2N)c(C)c1`, the “activation, negative = inhibition” value is -1.28%.
